Measurements taken from publication PMC4336329 (PLoS ONE, 2015).
About 14,000 (4.5%) of roughly 310,000 compounds showed an effect of 50% or more. The effect is printed as a negative number. Shown is part of a subset that was picked to be rich in strong results.

Biological target: human ether-à-go-go-related gene (hERG) potassium channel (human, UniProt Q12809)
Assay: primary screen, population patch clamp on CHO cells stably expressing hERG; higher = less effect of the substance
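Further: peak tail current of the secondary pulse compared with the same well before compound.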

human ether-à-go-go-related gene (hERG) potassium channel, sequence (Q12809 whole entry, looked up): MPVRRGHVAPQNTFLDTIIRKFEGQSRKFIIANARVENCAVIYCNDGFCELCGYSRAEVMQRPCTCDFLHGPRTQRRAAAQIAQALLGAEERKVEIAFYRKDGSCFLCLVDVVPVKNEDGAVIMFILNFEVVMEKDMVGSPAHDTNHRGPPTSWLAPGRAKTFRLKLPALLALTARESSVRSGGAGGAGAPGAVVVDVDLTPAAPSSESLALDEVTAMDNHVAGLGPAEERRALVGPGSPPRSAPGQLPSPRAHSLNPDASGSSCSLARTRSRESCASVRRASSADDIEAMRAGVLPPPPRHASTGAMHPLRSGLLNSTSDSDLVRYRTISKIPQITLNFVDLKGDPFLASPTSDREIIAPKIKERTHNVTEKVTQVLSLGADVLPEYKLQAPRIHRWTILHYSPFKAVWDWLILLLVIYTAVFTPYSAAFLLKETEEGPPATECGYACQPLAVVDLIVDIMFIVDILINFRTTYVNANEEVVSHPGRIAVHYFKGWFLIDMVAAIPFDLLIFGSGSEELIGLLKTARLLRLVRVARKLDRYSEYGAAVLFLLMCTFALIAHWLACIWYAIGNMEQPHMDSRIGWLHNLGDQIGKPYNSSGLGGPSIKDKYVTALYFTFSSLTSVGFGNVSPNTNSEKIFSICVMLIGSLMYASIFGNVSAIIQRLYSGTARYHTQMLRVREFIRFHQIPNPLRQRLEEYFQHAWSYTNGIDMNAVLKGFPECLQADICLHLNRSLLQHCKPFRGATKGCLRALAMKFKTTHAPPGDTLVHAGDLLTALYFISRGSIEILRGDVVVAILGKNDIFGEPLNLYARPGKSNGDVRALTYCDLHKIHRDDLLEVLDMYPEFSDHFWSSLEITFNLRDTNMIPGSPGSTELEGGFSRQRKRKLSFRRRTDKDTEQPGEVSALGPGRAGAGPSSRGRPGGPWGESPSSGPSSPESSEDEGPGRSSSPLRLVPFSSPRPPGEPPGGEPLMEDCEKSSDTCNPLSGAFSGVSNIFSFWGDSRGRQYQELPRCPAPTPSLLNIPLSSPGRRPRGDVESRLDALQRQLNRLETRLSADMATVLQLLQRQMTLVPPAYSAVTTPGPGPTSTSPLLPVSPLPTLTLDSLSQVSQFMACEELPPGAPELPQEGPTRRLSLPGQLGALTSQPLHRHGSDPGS

First: Cc1oc(-c2ccc(Cl)cc2)cc1C(=O)NC1CCN(Cc2ccccc2)CC1
Second: CC(NC(=O)c1cccc(S(=O)(=O)N2CCN(Cc3ccccc3)CC2)c1)c1ccc(Br)cc1 (stereo not drawn)
The “hERG current change (%, negative = inhibition) at 10uM” value of the first is higher: 1.09% for the first, -17.6% for the second.

First: CCc1cc(=O)oc2cc(C)cc(OC(C)C(=O)NCC(O)c3ccccc3)c12 (stereo not drawn)
Second: Cc1ccc(C)c(OCCC(=O)OCC(=O)NC(=O)NCc2ccccc2)c1
The “hERG current change (%, negative = inhibition) at 10uM” value of the first is higher: 4.7% for the first, 4.16% for the second.

First: Cc1ccc(CNC(=O)NC23CC4CC(CC(C4)C2)C3)cc1
Second: O=C(NCc1ccccc1)c1cccc(S(=O)(=O)N2CCCCC2)c1
The “hERG current change (%, negative = inhibition) at 10uM” value of the first is higher: 7.24% for the first, -52.5% for the second.

Compared with `CCn1cc(C(=O)NCC(OC)OC)c(=O)c2cc(S(=O)(=O)N3CCC(C)CC3)ccc21`, `CC(C)OCCCN(C)C1CCN(S(=O)(=O)c2csc(C(N)=O)c2)CC1` is higher in “hERG current change (%, negative = inhibition) at 10uM” value: -28.8% for the first, 13.1% for the second.

First: CSc1ccc(CNc2cccc3ccccc23)cc1
Second: O=C(O)c1ccccc1-c1ccccc1C(=O)NCc1ccccc1Cl
The “hERG current change (%, negative = inhibition) at 10uM” value of the first is higher: 2.23% for the first, -37.6% for the second.

Going from `CCOC(=O)c1c(NC(=O)c2ccc(Br)o2)sc2c1CCCC2` to `CCOC(=O)c1c(NC(=O)CSc2nnc(Cc3ccccc3)o2)sc(C)c1C`, the “hERG current change (%, negative = inhibition) at 10uM” value rises from -9.78% to 13.8%.

Compared with `Fc1ccc2nc3c(nc2c1)CCCC3`, `O=C(O)c1c2c(nc3ccc(Cl)cc13)CCC2` is lower in “hERG current change (%, negative = inhibition) at 10uM” value: 15.3% for the first, 4.39% for the second.

First: COCCCn1c(SCC(N)=O)nnc1-c1ccccc1
Second: CCOC(=O)c1c(NC(=O)CSc2nnc(-c3ccccc3)n2CC)sc(C(C)=O)c1C
The “hERG current change (%, negative = inhibition) at 10uM” value of the first is higher: -0.75% for the first, -31% for the second.

Going from `Cc1ccccc1CC1(CO)CCCN(C(=O)c2ccccc2Cl)C1` (stereo not drawn) to `Cc1ccccc1CC1(CO)CCCN(C(=O)c2ccccc2N(C)C)C1` (stereo not drawn), the “hERG current change (%, negative = inhibition) at 10uM” value rises from -81.5% to -1.63%.

Compared with `Cc1ccccc1CC1(CO)CCCN(C(=O)c2cc(Cl)ccc2F)C1` (stereo not drawn), `Cc1cc(S(=O)(=O)N2CCN=C2c2ccccc2)ccc1F` is higher in “hERG current change (%, negative = inhibition) at 10uM” value: -16.5% for the first, 7.23% for the second.

First: O=C(O)CC1Sc2nc3ccccc3n2C1=O (stereo not drawn)
Second: CCCCc1c(C)nc2ccccc2c1SCCC(=O)O
The “hERG current change (%, negative = inhibition) at 10uM” value of the first is lower: 8.05% for the first, 14.8% for the second.

First: COc1ccc(CN(C)C(=O)Cn2ccc(NC(=O)OCc3ccccc3)nc2=O)cc1OC
Second: COc1ccc(CN(C)C(=O)c2cccc(Oc3ccccc3)c2)c(OC)c1OC
The “hERG current change (%, negative = inhibition) at 10uM” value of the first is higher: -20.4% for the first, -20.6% for the second.

Going from `O=C(c1ccccc1)N1CCC(O)(c2cccnc2)CC1` to `O=C1N/C(=N/S(=O)(=O)c2ccccc2)S/C1=C/c1cccnc1`, the “hERG current change (%, negative = inhibition) at 10uM” value falls from 16.1% to 1.74%.

First: Cc1ccc2c(c1)c1c(n2C)C(=O)CCC1
Second: CCn1c2c(c3cc(Cl)ccc31)CCCC2=O
The “hERG current change (%, negative = inhibition) at 10uM” value of the first is higher: 11.8% for the first, 3.71% for the second.

Going from `Cc1ccc2c(c1)c1c3n2CCN=C3CCC1.Cl` to `c1cc2c(cc1C1CCCCC1)c1c3n2CCN=C3CCC1`, the “hERG current change (%, negative = inhibition) at 10uM” value rises from -76.3% to -33.9%.

First: OC1CN=C2CCCc3c2n(c2ccc(Cl)cc32)C1 (stereo not drawn)
Second: CS(=O)(=O)O.c1ccc(-c2ccc3c(c2)c2c4n3CCN=C4CCC2)cc1
The “hERG current change (%, negative = inhibition) at 10uM” value of the first is lower: -72.3% for the first, -61.5% for the second.

First: CS(=O)(=O)O.O=C(O)c1ccc2c(c1)c1c3n2CCNC3CCC1 (stereo not drawn)
Second: CN1CCN(S(=O)(=O)c2cccc(C(=O)O)c2)CC1
The “hERG current change (%, negative = inhibition) at 10uM” value of the first is higher: 20.7% for the first, 10.8% for the second.

Compared with `CCO.Cn1c2c(c(=O)n(C)c1=O)C1(C(=O)Nc3ccccc31)C(C#N)=C(N)O2` (stereo not drawn), `CCOC(=O)c1c(NC(=O)CSc2nnc(-c3ccccc3C)n2C)sc(C(C)=O)c1C` is lower in “hERG current change (%, negative = inhibition) at 10uM” value: 8.3% for the first, -63% for the second.

Compared with `CSc1nc(C)c(Oc2ccccc2)c(=O)n1C`, `CCCCc1c(C)nc2ccccc2c1SCCC#N` is lower in “hERG current change (%, negative = inhibition) at 10uM” value: 5.82% for the first, -50.6% for the second.

Compared with `CCC1CCCCN1C(=O)NC(=O)c1ccccc1` (stereo not drawn), `CCC1CCCCN1CC(=O)c1c(C)[nH]c2ccccc12` (stereo not drawn) is lower in “hERG current change (%, negative = inhibition) at 10uM” value: 30.3% for the first, -27.4% for the second.

Going from `CC(C)OCCCN(C)C1CCN(S(=O)(=O)c2ccc(-c3ccc(=O)[nH]n3)s2)CC1` to `CC(C)OCCCN(C)C1CCN(S(=O)(=O)c2ccc(-c3cc(C(F)(F)F)no3)s2)CC1`, the “hERG current change (%, negative = inhibition) at 10uM” value falls from -35.8% to -54.6%.

Going from `Cc1ccccc1C(=O)NC(=S)Nc1ccc(S(=O)(=O)N2CCOCC2)cc1` to `O=C(NCc1ccccc1CN1CCCC1)c1cccc(S(=O)(=O)N2CCOCC2)c1`, the “hERG current change (%, negative = inhibition) at 10uM” value falls from -40% to -44.5%.

Going from `O=C(NCCc1ccccc1)c1cccc(S(=O)(=O)N2CCCCC2)c1` to `O=C(NCc1ccccc1F)c1cccc(S(=O)(=O)N2CCCCCC2)c1`, the “hERG current change (%, negative = inhibition) at 10uM” value rises from 5.18% to 7.87%.

First: O=C(NCc1cccc(Cl)c1)c1cccc(S(=O)(=O)N2CCCCC2)c1
Second: O=C(NCc1ccccc1CN1CCCC1)c1cccc(S(=O)(=O)N2CCCC2)c1
The “hERG current change (%, negative = inhibition) at 10uM” value of the first is higher: 7.08% for the first, -55.1% for the second.

Compared with `CC(NC(=O)c1cccc(S(=O)(=O)N2CCCCCC2)c1)c1ccccc1` (stereo not drawn), `CC(NC(=O)c1cc(S(=O)(=O)N2CCCC2)cn1C)c1ccccc1` (stereo not drawn) is higher in “hERG current change (%, negative = inhibition) at 10uM” value: -58.2% for the first, -0.137% for the second.

First: Cc1ccc(C(NC(=O)c2cccc(S(=O)(=O)N3CCN(C)CC3)c2)c2ccccc2)cc1 (stereo not drawn)
Second: CN1CCN(S(=O)(=O)c2cccc(C(=O)N(C)C(c3ccccc3)c3ccccc3)c2)CC1
The “hERG current change (%, negative = inhibition) at 10uM” value of the first is lower: -61.8% for the first, -4.72% for the second.

Compared with `Cc1cc(C)c(NC(=O)CSc2nnc(CNC(=O)c3ccccc3F)o2)c(C)c1`, `CCOC(=O)c1c(NC(=O)CSc2nnc(Cc3ccccc3)o2)sc(C(C)=O)c1C` is lower in “hERG current change (%, negative = inhibition) at 10uM” value: -6.38% for the first, -64.8% for the second.

Compared with `CN1/C(=C\C(=S)NC(=O)c2ccccc2Cl)C(C)(C)c2ccccc21`, `CCOC(=O)/C=C1\SCC(=O)N1CC(=O)NC(c1ccccc1)c1ccccc1` is lower in “hERG current change (%, negative = inhibition) at 10uM” value: 23.6% for the first, -52.2% for the second.

First: COc1cc(C(=O)NCc2ncccc2C)ccc1OC1CCN(C(C)=O)CC1
Second: CCC1CCCCN1C(=O)CSc1nc(N)c(NC(=O)c2ccc(OC)c(OC)c2)c(=O)[nH]1 (stereo not drawn)
The “hERG current change (%, negative = inhibition) at 10uM” value of the first is higher: 6.34% for the first, 4.63% for the second.

Compared with `COc1ccc(OCCn2cncn2)cc1`, `COC(=O)C1=C(c2ccc(OC(F)(F)F)cc2)C[C@@H]2CC[C@H]1N2C(=O)NCCOc1ccc(OC)cc1` is lower in “hERG current change (%, negative = inhibition) at 10uM” value: 12.6% for the first, -26.3% for the second.

First: COC(=O)c1cc2sc(Cl)cc2n1CC(=O)N1CCCc2ccccc21
Second: COC(=O)c1sc(-c2ccc(Cl)cc2)cc1N
The “hERG current change (%, negative = inhibition) at 10uM” value of the first is higher: -1.75% for the first, -37.1% for the second.

First: CCc1c(C)nc2c(C)cccc2c1SCCC#N
Second: CCOC(=O)c1c(NC(=O)CSc2nnc(-c3cccc(C)c3)n2CC)sc(C(C)=O)c1C
The “hERG current change (%, negative = inhibition) at 10uM” value of the first is higher: 17.7% for the first, -18.9% for the second.

First: O=C(Cc1ccc(NC2=NC3CS(=O)(=O)CC3S2)cc1)NCc1ccccc1Cl (stereo not drawn)
Second: O=C(CN1C(=O)c2ccccc2S1(=O)=O)c1ccc(OC(F)F)cc1
The “hERG current change (%, negative = inhibition) at 10uM” value of the first is higher: 6.5% for the first, -23% for the second.

First: CCOC(=O)c1sc(NC(=O)CSc2nnc(Cc3ccccc3)o2)c(C(=O)OCC)c1C
Second: CCOC(=O)/C=C1\SCC(=O)N1CC(=O)NC(C)c1ccccc1 (stereo not drawn)
The “hERG current change (%, negative = inhibition) at 10uM” value of the first is higher: 9.46% for the first, -15.2% for the second.

Compared with `O=C(CNC(=O)c1cc2c(n(-c3ccccc3)c1=O)CCCC2=O)c1ccccc1`, `CN1CCN(C(=O)N2c3ccccc3CCc3ccccc32)CC1` is higher in “hERG current change (%, negative = inhibition) at 10uM” value: -38.5% for the first, 11.9% for the second.

First: O=C(O)C(=O)O.O=S(=O)(c1cccc(C(F)(F)F)c1)N(CCCN1CCOCC1)Cc1cccs1
Second: O=S(=O)(c1cccc(C(F)(F)F)c1)N(CCCN1CCOCC1)Cc1cccs1
The “hERG current change (%, negative = inhibition) at 10uM” value of the first is higher: -51% for the first, -74.9% for the second.

Compared with `O=C(NCCCN1CCOCC1)c1ccc(S(=O)(=O)Nc2cccc(C(F)(F)F)c2)cc1`, `Cl.O=S(=O)(NCCN1CCOCC1)c1cccc(C(F)(F)F)c1` is higher in “hERG current change (%, negative = inhibition) at 10uM” value: -12.8% for the first, 5.32% for the second.

First: CCN(CC)S(=O)(=O)c1cccc(C(=O)NCCCN2CCOCC2)c1
Second: O=C(NCCCN1CCOCC1)C1CCN(S(=O)(=O)c2cccc(C(F)(F)F)c2)CC1
The “hERG current change (%, negative = inhibition) at 10uM” value of the first is higher: 9.9% for the first, -9.45% for the second.

First: COc1ccc(S(=O)(=O)Nc2ccc3oc(C)c(C(C)=O)c3c2)cc1
Second: Cc1ccc(S(=O)(=O)NCCCCCC(=O)N(C)C)cc1
The “hERG current change (%, negative = inhibition) at 10uM” value of the first is higher: 12% for the first, 6.32% for the second.

First: O=C(c1ccc(COc2ccc3ccccc3c2)o1)N1N=C(C(F)F)CC1(O)C(F)F (stereo not drawn)
Second: CC(C)(C)c1ccc(CN(Cc2ccccc2)C(c2ccccn2)c2nnnn2C(C)(C)C)cc1 (stereo not drawn)
The “hERG current change (%, negative = inhibition) at 10uM” value of the first is lower: -2.62% for the first, 2.44% for the second.

Compared with `CC1(C)CC(NC(=O)C(F)(F)F)CC(C)(C)N1OC(=O)c1ccco1`, `O=C(NCC(=O)N1CCCCCC1)c1ccc(OC(F)F)cc1` is lower in “hERG current change (%, negative = inhibition) at 10uM” value: 1.13% for the first, -11.3% for the second.

First: CCOC(=O)/C=C1\SCC(=O)N1CC(=O)NC(C)C
Second: CCC1CCCCN1CC(=O)c1c(C)[nH]c2ccc(OC)cc12 (stereo not drawn)
The “hERG current change (%, negative = inhibition) at 10uM” value of the first is higher: 21.2% for the first, -20.6% for the second.

First: Br.O=C(CN1CCCCC1CO)c1ccc(OC(F)F)cc1 (stereo not drawn)
Second: CCC1CCCCN1CC(=O)c1ccc(OC(F)F)cc1 (stereo not drawn)
The “hERG current change (%, negative = inhibition) at 10uM” value of the first is higher: -68.2% for the first, -77.7% for the second.

For `O=c1c2cc(N3CCOCC3)ccc2[nH]c(=S)n1CCCN1CCCC1`, the “hERG current change (%, negative = inhibition) at 10uM” value was -4.98%.
